# Screening data from PubChem BioAssay.
# Shown are actives, neighbours in structure and some others; about 21% of the full set was active somewhere.
# Shiga inhibitor – inhibitors of Shiga toxin in Vero cells; Vero cells, Shiga toxin protein synthesis inhibition reporter; inhibition, % at 38.7 µM; 290,000 tested, 9.2% active; AID 2315; in the data active = inhibition mostly above about 28%, no sharp cut-off; inactive = mostly below about 43%; note: 0% is about no effect
# CHX counter – counter-screen hit for Shiga toxin inhibitors, cycloheximide | cell reporter, cycloheximide protein synthesis inhibition counterscreen | max response, % | 300,000 tested, 12% active | AID 2314; in the data active = max response mostly above about 13%, no sharp cut-off; inactive = mostly below about 14%; note: read at 38.3 µM for the half of the compounds with a filed dose; 0% is about no effect
# HCV inh – inhibitors of hepatitis C virus infection | Huh7.5.1 HCVcc-Cre infection, luciferase reporter, 44 h | Potency, µM (highest dose often 41.8 µM), for inactives: at the top dose activity change, negative = inhibition, usual class: inhibitors | 340,000 tested, 3.4% active | AID 651820; note: potency is the fitted concentration of half-maximal effect; % is set by controls: 0 for no effect and ±100 for the full control effect
#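 Luciferase read-out (15 sec integration) after a 15 min room-temperature substrate step quantifies HCVcc-Cre infection. Cells, 1,000 per well, had compound added 4 h post-plating, then virus at ~0.5 moi, and were cultured 44 h.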
# Pf growth 48h – P. falciparum growth inhibition at 48 hours (one generation) | P. falciparum luciferase growth in erythrocytes, 48 h | Potency, µM (titrated, usually from 28.7 µM), without a hit: top-dose activity change, negative = inhibition, usual class: inhibitors | 310,000 tested, 5.9% active; note: potency is the fitted concentration of half-maximal effect; % is set by controls: 0 for no effect and ±100 for the full control effect
#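 Luminescence readout; reporter = integrated firefly luciferase in P. falciparum. RBC culture at 2% hematocrit, 0.1% parasitemia final, 37 C/5% CO2; decreased signal taken as growth inhibition.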
# Pf growth 96h – P. falciparum growth inhibition at 96 hours; P. falciparum luciferase reporter growth, 96 h; Potency, µM (top dose mostly 28.7 µM), inactives show at the highest dose activity change, negative = inhibition, actives largely listed as inhibitors; 320,000 tested, 6.9% active; AID 504834; note: potency is the fitted concentration of half-maximal effect; % is set by controls: 0 for no effect and ±100 for the full control effect
#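 Delayed-death screen, second-generation endpoint: infected erythrocytes, 2% hematocrit, 0.05% parasitemia final; 96 hours at 37 C, 5% CO2; luciferase detection reagent; luminescence decrease equals reduced growth.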
# AMA1 RON2 block – AMA1-RON2 (P. falciparum) interaction inhibition | AlphaScreen AMA1-biotinylated RON2 peptide binding | Potency, µM (series often up to 58.2 µM), without a hit: top-dose activity change, negative = inhibition, most hits filed as inhibitors | 360,000 tested, 0.2% active | AID 720542;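 note: potency is the fitted concentration of half-maximal effect; 0% = vehicle wells and -100% = peptide control; nearly all actives have a fitted effect of over 45% in size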
#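 AMA1 (3D7) with his tag at 25 nM final met compounds first, then biotinylated RON2 peptide at 25 nM; detection used donor plus acceptor beads, 10 µg/mL apiece, read by AlphaScreen after 30 min at room temperature.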
# The depositor's hits bear a star; ? = inconclusive; nt = no result given; [ ] = dose if it differs, or a comment. Unless noted, calls come from the whole dose curve; as a rule, active = well fitted curve in the direction sought with a large enough effect; inconclusive = small, poorly fitted or top-dose-only effect, or another doubt; inactive = no such curve, though single readings can be large; an effect the other way counts as inactive or inconclusive.
SMILES,Shiga inhibitor,CHX counter,HCV inh,Pf growth 48h,Pf growth 96h,AMA1 RON2 block
COc1ccc(N=NC2=C(O)CC(C)(C)CC2=O)c(OC)c1,53*,19,-10%,-12%,-12%,-15%
COc1ccc(-c2cc(C(=O)O)[nH]n2)cc1OC,-4,-1,18%,8%,?,-14%
COc1cccc(/C=N/NC(=O)c2nc(-c3ccccc3)cc(-c3ccccc3)n2)c1,7,0,1%,10µM*,7%,-2%
Cc1ccc(C)c(NS(=O)(=O)c2cc(C(=O)N3CCc4ccccc4C3)ccc2Cl)c1,9,-5,?,-15%,?,-7%
Cc1cccc(C(=O)O/N=C/c2c(N3CCOCC3)n(C)c3ccccc23)c1,-7,-2,nt,6.6µM*,1.9µM*,nt
CCn1c(SCC(=O)c2ccccc2)nnc1-c1cccnc1,46,44*,11%,20%,-5%,-1%
CCCSc1ccc([C@H]2N[C@@](Cc3ccccc3)(C(=O)OC)[C@H]3C(=O)N(CC)C(=O)[C@@H]23)cc1,nt,nt,?,1.5µM*,1µM*,1%
COc1ccc(/C=N/c2oc(-c3ccccc3)cc2C#N)cc1OC,62*,23*,?,-12%,22%,16%
Cc1ccc(CSc2nnc(SCC(=O)N/N=C/c3c[nH]c4ccccc34)s2)cc1,42,19*,-9%,246%,111%,-8%
CCCCC(c1nnnn1CCOC)N1CCN(C(=O)c2ccco2)CC1 (configuration not stated),32,10,10%,5%,nt,?
Cc1cc2cc(CCNC(=O)c3ccc(S(=O)(=O)N4CCOCC4)cc3)c(=O)[nH]c2cc1C,24,-1,?,?,8.3µM*,-2%
Cc1ccc(NC(=O)COc2coc(CN3c4ccccc4CC3C)cc2=O)c(C)c1 (configuration not stated),nt,nt,?,?,?,-29%
Cc1cccc(NC(=S)N2N=CCC2c2ccccc2)c1 (configuration not stated),119*,42*,-20%,nt,?,31%
O=C(NCCC1=CCCCC1)C1CCC(CNc2c(N3CCCC3)c(=O)c2=O)CC1 (configuration not stated),-6,-3,36%,?,?,1%
O=[N+]([O-])c1cccn2cc(-c3ccc(Br)cc3)nc12,67*,44*,?,?,4.7µM*,?
O=C(COc1ccccc1Cl)NC1CC1,92*,12,8%,22%,?,-2%
COc1cc(-c2coc3c(C(=O)NCc4ccc(C(F)(F)F)cc4)cccc23)ccc1O,nt,nt,nt,nt,nt,-11%
C=CCN(C)CC/C=C1\c2ccccc2CSc2ccccc21,18,-3,?,?,?,14µM*
O=C(CSCC(=O)N1CCOCC1)Nc1ccccc1,-2,-4,9%,20%,16%,-10%
COc1cccc(C(=O)NCC(c2cccnc2)N2CCN(c3ccccc3OC)CC2)c1 (configuration not stated),6,-3,?,12µM*,?,1%
CCCCn1c(N)c(N(CCOC)C(=O)C2CCN(S(=O)(=O)c3ccc(C)cc3C)CC2)c(=O)[nH]c1=O,nt,nt,-8%,13µM*,?,-21%
Cc1ccc(NC(NC(=O)OCCn2c([N+](=O)[O-])cnc2C)C(Cl)(Cl)Cl)cc1 (configuration not stated),-13,-1,14%,5.2µM*,?,nt
O=C(O)CNc1ccc(S(=O)(=O)C(F)(F)F)cc1[N+](=O)[O-],23,-1,21%,21%,-10%,-1%
Cc1ccc(C(=O)Cn2c(-c3ccccc3)noc2=O)cc1,-5,-4,2%,12%,-1%,-4%
Cc1ccc(Cl)cc1N1CCN(C(=O)CN(C2CCCCC2)S(C)(=O)=O)CC1,2,-3,?,?,10µM*,-3%
SMILES,Shiga inhibitor,CHX counter,HCV inh,Pf growth 48h,Pf growth 96h,AMA1 RON2 block
CC(=O)Nc1cccc(-c2ccnc3c2CC(C)(C(=O)NCc2ccc(F)c(F)c2)O3)c1 (configuration not stated),nt,nt,nt,nt,nt,-16%
O=S(=O)(Cc1ccccc1)NCc1cccnc1,-8,-2,-6%,1%,27%,17%
CN(C)S(=O)(=O)c1cccc(-c2nnc(-c3ccccc3)o2)c1,73*,44*,-1%,nt,?,2%
CCS(=O)(=O)c1ccc2c(c1)N(S(=O)(=O)c1ccc(Cl)cc1)CC(C(=O)O)O2 (configuration not stated),-4,-2,5%,8%[5.75 µM],-11%[5.75 µM],-14%
CCc1nc(CN2CCN(c3cc(C(F)(F)F)ccn3)CC2)c(C)[nH]1,31,2,?,-6%,5%,-9%
C[C@@H]1CN([C@@H](C)CO)C(=O)CCCn2nncc2CO[C@@H]1CN(C)C(=O)c1ccccc1,nt,nt,nt,nt,nt,-2%
C=CCn1c(SCC(=O)NC2CCS(=O)(=O)C2)nnc1-c1ccncc1 (configuration not stated),-2,-5,14%,2.6µM*,27%,12%
COc1ccc(C(=O)c2[nH]c(N)c(C(=O)NCCc3c[nH]c4ccccc34)c2-c2ccc(Br)cc2)cc1,nt,nt,nt,nt,nt,59%
CCn1c(C(=O)O)c(S(=O)(=O)c2ccc(Cl)cc2)c2ccccc21,-2,-3,19%,-3%,?,-7%
CCOC(=O)[C@]12CCC=C1N(Cc1ccc(Cl)cc1Cl)C(=O)[C@H](CC(=O)N1CCC(c3ccccc3)CC1)C2,nt,nt,nt,nt,nt,-8%
O=C(c1ccoc1)N1CCN(c2cc(-c3ccccc3)nc3cc(-c4ccc(Br)cc4)nn23)CC1,nt,nt,nt,nt,nt,13%
COCCN(Cc1nc(C2(c3ccc(C)cc3)CCCC2)no1)C(C)C,-3,-2,-8%,?,13µM*,-1%
CCOc1ccc(-c2nnc(SCC(=O)O)n2Cc2ccccc2)cc1,nt,-3,14%,20%,0.93µM*,-7%
Cc1cc(N)nc(=O)n1C1CC(O)C(CO)O1 (configuration not stated),nt,nt,13%,nt,nt,-3%
O=C(CSc1nnc(SCc2ccccc2)s1)N/N=C/c1ccc(C(=O)O)cc1,9,-2,24%,71%,24%,0%
O=C(c1cc(-c2ccc(F)cc2)on1)N1CCCCCC1,115*,46*,2%,174%,15µM*,8%
COc1ccc(C(C(=O)NCc2ccccc2)N(Cc2ccco2)C(=O)c2snc(C(N)=O)c2N)cc1 (configuration not stated),7,-2,?,?,1%,-22%
COc1ccc(N(CC(=O)Nc2ccc(Cc3ccncc3)cc2)S(=O)(=O)c2ccccc2)cc1,-9,-2,?,13µM*,3%,-2%
CN1CCN(c2ccc(NC(=O)c3cccs3)cc2)CC1,41,32*,3%,79%,?,0%
Cc1ccc2oc(C(=O)NCCCN3CCOCC3)c(C)c2c1,71*,44*,23%,149%,-11%,10%
O=C(NNC(=O)c1cccs1)c1ccccc1,53*,28*,7%,68%,3%,-6%
